Compounds with a hit are over-represented: about 11% of the library has one in this group of screens.
HCV inh = inhibitors of hepatitis C virus infection. Huh7.5.1 HCVcc-Cre infection, luciferase reporter, 44 h. Potency, µM (top dose mostly 41.8 µM), inactives show top-dose activity change, negative = inhibition, most hits filed as inhibitors. hit rate 3.4% among 340,000; also: % is scaled to controls: 0 for no effect and ±100 for the full control effect
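HCVcc-Cre virus at an moi near 0.5 was added right after compound to cells cultured 4 h from seeding (1,000 cells/well). Luciferase activity was determined 44 h later, 15 min after substrate addition at RT.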
NS1 function inh = blocks influenza NS1 protein function; Potency, µM (titrated, usually from 46.1 µM), for the others: at the top dose activity, positive = more growth; AID 2326; hit rate 0.4% among 270,000; calls by dose curve; also: actives are rising curves; nearly all actives have a fitted effect of over 50% in size
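A cell-based growth assay was used: compounds that relieve NS1-induced slow growth of budding yeast raise OD600. Assay medium was yeast nitrogen base with ammonium sulphate and -URA supplement, pH 6.0, with 2% galactose.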
VACV mCherry inh = vaccinia inhibition (mCherry reporter). hit rate 0.63% among 310,000. Potency, µM (titrated, usually from 36.5 µM), for the others: at the highest dose activity change, negative = inhibition, most hits filed as inhibitors. AID 720579. Vaccinia virus mCherry reporter infection, fluorescence; calls by dose curve; tested in A549 cells; also: % is scaled to controls: 0 for no effect and ±100 for the full control effect; nearly all actives have a fitted effect of over 35% in size
Pf growth 96h = inhibits malaria parasite growth, 96 h. P. falciparum luciferase reporter growth, 96 h. hit rate 6.9% among 320,000. Potency, µM (series often up to 28.7 µM), for the others: top-dose activity change, negative = inhibition, actives largely listed as inhibitors; also: % is scaled to controls: 0 for no effect and ±100 for the full control effect
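Delayed-death screen, second-generation endpoint: infected erythrocytes, 2% hematocrit, 0.05% parasitemia final; 96 hours at 37 C, 5% CO2; luciferase detection reagent; luminescence decrease equals reduced growth.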
VACV Venus inh = vaccinia inhibition (Venus reporter); AID 720580; Potency, µM (titrated, usually from 36.5 µM), for the others: at the top dose activity change, negative = inhibition, most hits filed as inhibitors; Vaccinia virus Venus reporter expression, fluorescence; hit rate 0.46% among 330,000; calls by dose curve; tested in A549 cells; also: % is scaled to controls: 0 for no effect and ±100 for the full control effect; nearly all actives have a fitted effect of over 30% in size
Pf growth 48h = inhibits P. falciparum growth in the first generation, 48 h. Potency, µM (top dose mostly 28.7 µM), for the others: at the top dose activity change, negative = inhibition, most hits filed as inhibitors. P. falciparum luciferase growth in erythrocytes, 48 h. hit rate 5.9% among 310,000; also: % is scaled to controls: 0 for no effect and ±100 for the full control effect
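First compound was added to culture medium, then infected red cells at 0.1% parasitemia and 2% hematocrit (final). After incubation at 37 C under 5% CO2, luciferase detection reagent was dispensed and light output recorded.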
An asterisk follows results filed as active; [ ] = another dose, or the depositor's remark. Unless noted, calls follow the shape of the dose curve; as a rule, active = well fitted inhibition curve with a large enough effect; inconclusive = small, poorly fitted or top-dose-only effect, or another doubt; inactive = no such curve, though single readings can be large or run the other way. Potency is read from the fitted curve at half-maximal effect.

Results for COc1ccc(C(=O)/C=C/c2ccccc2OC)c(OC(=O)c2ccc([N+](=O)[O-])cc2)c1 ?
HCV inh: 12.6µM*; VACV mCherry inh: inconclusive; VACV Venus inh: -20.1%

Results for CCN(CC)C(=O)CSc1nnc(-c2cc3ccccc3cc2O)n1CC ?
HCV inh: inconclusive; NS1 function inh: 0.2%; Pf growth 96h: -9.5%; Pf growth 48h: 8.28µM*

What do the screens show for `COc1ccc(NC(=O)CCNS(=O)(=O)c2ccc3c(c2)CC(C)N3C(=O)C2CC2)cc1` (stereo unspecified)?
HCV inh: 2.5%; NS1 function inh: -0.8%; VACV mCherry inh: 8.7%[7.34 µM]; Pf growth 96h: inconclusive; VACV Venus inh: 13.4%[7.34 µM]; Pf growth 48h: inconclusive

Results for COc1cnc(-c2ccccn2)nc1Oc1ccc(Cl)c2ccccc12 ?
HCV inh: inconclusive; NS1 function inh: -69.4%; Pf growth 96h: 6.57µM*; Pf growth 48h: 2.08µM*

How did O=C(C[n+]1cc(-c2ccccc2)n2c1CCC2)N1c2ccccc2Sc2ccccc21 do in these assays?
HCV inh: -21.4%; NS1 function inh: 12.2%; VACV mCherry inh: -28.0%; Pf growth 96h: inconclusive; VACV Venus inh: -7.7%; Pf growth 48h: 4.15µM*

Results for Cc1ccc(-c2nn3nnnc3c3ccccc23)cc1C ?
HCV inh: -10.7%; NS1 function inh: -6.6%; Pf growth 96h: 42.2%; Pf growth 48h: -17.8%

What do the screens show for `CCOc1ccc(NC(=O)CSc2ncn[nH]2)cc1`?
HCV inh: -6.2%; NS1 function inh: 15.9%; VACV mCherry inh: 6.2%; Pf growth 96h: 11.7µM*; VACV Venus inh: 3.3%; Pf growth 48h: 24.2%

What do the screens show for `COc1cc(C(CC(=O)N2CCN(c3ccccc3)CC2)c2c(OC)cc(OC)c3ccc(=O)oc23)cc(OC)c1OC` (stereo unspecified)?
HCV inh: inconclusive; NS1 function inh: inconclusive; VACV mCherry inh: 5.2%; Pf growth 96h: 4.65µM*; VACV Venus inh: -22.3%; Pf growth 48h: 5.86µM*

Results for Cc1ccc(Cn2c(SCC(C)C)nc3c2c(=O)n(C)c(=O)n3C)cc1 ?
HCV inh: inconclusive; NS1 function inh: -46.7%; Pf growth 48h: 3.7µM*

How did COC(=O)c1ccc(CSc2nnc(SCc3ccc(C(=O)OC)o3)s2)o1 do in these assays?
HCV inh: -13.9%; NS1 function inh: -18.1%; VACV mCherry inh: -11.6%; Pf growth 96h: -7.1%; VACV Venus inh: -2.7%; Pf growth 48h: 20.1%

What do the screens show for `COc1ccc(Cl)cc1-c1cc(C(=O)NCc2ccc(F)cc2)[nH]n1`?
VACV mCherry inh: inactive; VACV Venus inh: -14.3%

What do the screens show for `CCN(CC)CCN1C(=O)C(=O)/C(=C(/O)c2ccc(S(=O)(=O)N3CCOCC3)cc2)C1c1ccc(Cl)cc1` (stereo unspecified)?
HCV inh: 8.6%; NS1 function inh: 3.0%; VACV mCherry inh: -10.0%; Pf growth 96h: 53.8%; VACV Venus inh: 1.7%; Pf growth 48h: 1.5%

What do the screens show for `Cc1ccc(NCN2C(=O)c3ccccc3C2=O)cc1Cl`?
VACV mCherry inh: inactive; VACV Venus inh: -3.6%

Results for Cc1cc(C)c(NC(=O)CN2C(=O)C3(SCC(=O)N3c3ccc(F)cc3)c3ccccc32)c(C)c1 (stereo unspecified) ?
VACV mCherry inh: -12.5%; VACV Venus inh: -10.4%

What do the screens show for `COc1cc(NC(=O)CN2C(=O)COc3ccc(S(=O)(=O)N4CCCC4)cc32)cc(OC)c1`?
HCV inh: 2.0%; NS1 function inh: 1.1%; VACV mCherry inh: -8.7%; Pf growth 96h: 0.415µM*; VACV Venus inh: -21.3%; Pf growth 48h: inconclusive

Results for O=C1N(c2ccccc2)c2ccccc2C1(O)C(F)(F)F (stereo unspecified) ?
HCV inh: 0.2%; NS1 function inh: 3.1%; VACV mCherry inh: -14.7%; Pf growth 96h: 20.4%; VACV Venus inh: -17.1%; Pf growth 48h: 17.8%

How did COc1ccc(CCNC(=O)c2ccccc2NC(=O)CN2CCN(c3ccccc3O)CC2)cc1 do in these assays?
HCV inh: inconclusive; VACV mCherry inh: -12.6%; Pf growth 96h: 7.38µM*; VACV Venus inh: -30.0%; Pf growth 48h: 10.4µM*

What do the screens show for `CN1C/C(=C\c2ccc(N3CCOCC3)cc2)C(=O)/C(=C/c2ccc(N3CCOCC3)cc2)C1`?
HCV inh: 11.2µM*; NS1 function inh: 21.2%; VACV mCherry inh: inconclusive; Pf growth 96h: 65.0%; VACV Venus inh: -0.3%; Pf growth 48h: inconclusive

Results for CC(C)Oc1ccc(C2CC(=O)N(c3cccc(/C=C/C(=O)O)c3)C2=O)cc1 (stereo unspecified) ?
HCV inh: 6.4%; NS1 function inh: 7.1%; VACV mCherry inh: inactive; Pf growth 96h: 7.2%; VACV Venus inh: -8.1%

What do the screens show for `O=C(Nc1ccc(C(=O)OCc2cc(=O)n3nc(C4CC4)sc3n2)cc1)c1cccc(Cl)c1`?
VACV mCherry inh: -19.3%; VACV Venus inh: -12.1%

Results for CC1(c2ccccc2)CC(c2ccccc2)=Nc2nonc2N1 (stereo unspecified) ?
HCV inh: -13.7%; NS1 function inh: 7.4%; Pf growth 96h: inconclusive; VACV Venus inh: -15.6%; Pf growth 48h: 1.47µM*

What do the screens show for `O=C(CSc1nnc(Nc2ccccc2)s1)NCc1cccs1`?
HCV inh: 11.2%; NS1 function inh: 8.1%; VACV mCherry inh: -7.6%; Pf growth 96h: 11.7µM*; VACV Venus inh: -4.7%; Pf growth 48h: 0.3%

How did CCCSc1ccc(-c2nn(-c3ccccc3)cc2/C=C(/C#N)C(=O)NCCCOC)cc1 do in these assays?
HCV inh: 35.9%; NS1 function inh: 7.8%; VACV mCherry inh: inactive; Pf growth 96h: 3.7µM*; VACV Venus inh: -4.2%; Pf growth 48h: 1.2%

What do the screens show for `CC(=O)c1ccc(NC(=O)c2ccc(-n3cnnc3)cc2)cc1`?
VACV mCherry inh: 8.1%; VACV Venus inh: 12.1%

What do the screens show for `O=C(COc1ccc(F)cc1)N1CCC(c2ccccc2)C1` (stereo unspecified)?
HCV inh: 5.7%; NS1 function inh: -8.4%; Pf growth 96h: inconclusive; Pf growth 48h: 156.7%

What do the screens show for `CCCCc1nc2cc(C(=O)NCc3nccn3CC)ccc2o1`?
HCV inh: -19.6%; NS1 function inh: -3.3%; Pf growth 96h: -19.9%; Pf growth 48h: 34.8%

What do the screens show for `CC(C)N(C(=O)[C@H]1C[C@H](CC(=O)NC(C)(C)C)C(=O)N2CCc3c([nH]c4cc(CCC(=O)N(C)C)ccc34)[C@]12C)C(C)C`?
HCV inh: 0.501µM*; VACV mCherry inh: -2.5%; VACV Venus inh: -1.4%

Results for CCn1c(=O)cc(SCC(=O)NCc2ccc(C)o2)c2ccccc21 ?
HCV inh: -19.3%; NS1 function inh: -5.6%; Pf growth 96h: 11.7µM*

High-throughput results from PubChem.
